Assay outcomes from PubChem.
Hits are enriched below; roughly 4.4% of the tested compounds scored in any of these assays.
D1 potentiator: enhances dopamine response at the human D1 receptor; AID 504651; HEK293 TREx D1 cells, calcium flux, dopamine EC20 potentiation; potentiation, % at 10 µM; P21728; actives 0.036% (n = 360,000); in the data active = potentiation above about 30%; also: 0% is about no effect
TRHR enhancer: allosteric enhancers of human TRH receptor. P34981. TRHR cells, fluo-8 calcium fluorescence, EC20 TRH enhancement. actives 0.66% (n = 360,000). enhancement, % at 2 µM. AID 493056; in the data active = enhancement above about 30%; also: 0% is about no effect
Target sequence (P34981 whole entry, looked up): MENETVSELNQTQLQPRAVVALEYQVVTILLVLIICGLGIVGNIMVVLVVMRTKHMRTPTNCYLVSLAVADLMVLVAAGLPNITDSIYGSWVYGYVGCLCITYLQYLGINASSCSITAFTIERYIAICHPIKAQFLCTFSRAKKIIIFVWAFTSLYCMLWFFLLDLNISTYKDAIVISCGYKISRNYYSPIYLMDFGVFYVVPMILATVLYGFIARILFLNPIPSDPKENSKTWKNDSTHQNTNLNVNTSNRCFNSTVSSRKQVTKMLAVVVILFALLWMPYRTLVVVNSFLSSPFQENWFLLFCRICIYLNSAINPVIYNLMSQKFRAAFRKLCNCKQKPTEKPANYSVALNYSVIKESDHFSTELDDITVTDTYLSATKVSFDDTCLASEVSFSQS
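Enhancer read-out: after compound pinning and an initial kinetic agonist-mode read, an EC20 of TRH (10 nM final) was injected and fluo-8 calcium signal (Ex 480/Em 530) followed at 1 s/cycle for 100 cycles in TRHR-expressing cells.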
USP1 inh: blocks the human USP1/UAF1 deubiquitinase complex; recombinant USP1/UAF1, Ub-Rhodamine cleavage fluorescence; O94782; Potency, µM (titrated, usually from 57.1 µM), for inactives: at the top dose activity change, negative = inhibition, hits mostly inhibitors; actives 0.23% (n = 390,000); active = well fitted inhibition curve with a large enough effect; inconclusive = small, poorly fitted or top-dose-only effect; inactive = no such curve, though single readings can be large or run the other way; also: potency is read from the fitted curve at half-maximal effect; % is scaled to controls: 0 for no effect and ±100 for the full control effect; nearly all actives have a fitted effect of over 60% in size
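High-throughput fluorogenic screen: 1nM USP1/UAF1 complex, Ub-Rho substrate 150nM final, 50mM HEPES pH 7.8 with 0.5mM EDTA, 0.1 mg/ml BSA, 1mM TCEP and 0.01% Tween-20.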
D1 agonist: activates the human D1 dopamine receptor. AID 504660. actives 1% (n = 360,000). activation, % at 2 µM. HEK293 T-REx D1 cells, calcium flux, agonist mode; also: 0% is about no effect
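Inducible HEK293 T-REx D1 cells, force-coupled to calcium signalling, were plated at 4000 cells/well with tetracycline and held overnight at 30 C. After no-wash calcium dye loading, compound-evoked calcium rise over 180 s flagged agonists.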
D1 antagonist: human D1 dopamine receptor antagonism. P21728. HEK293 TREx D1 cells, calcium flux, dopamine EC80; active compounds read low. activity change, negative = inhibition, % at 10 µM. actives 3.2% (n = 360,000). AID 504652; in the data active = activity change below about -30%; also: % is scaled to controls: 0 for no effect and ±100 for the full control effect
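Cells carrying a force-coupled, tetracycline-inducible human D1 receptor report calcium flux. Each well gets a 10 s baseline, compound with 180 s monitoring, then an EC80 dopamine stimulus with a second 180 s kinetic read.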
TRHR ag: agonists of human TRH receptor. TRHR cells, calcium flux fluo-8, FDSS agonist mode. P34981. AID 493084. actives 0.18% (n = 360,000). activation, % at 2 µM; also: 0% is about no effect
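Steps: seed TRHR cells overnight; add fluo-8 no-wash Ca dye, RT 30 min–1.5 h; record 10 s baseline; pin-transfer compounds; monitor fluorescence 1 cycle/s for the agonist window. Calcium increases flag candidate agonists.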
Active calls of the source: *; ! = a repeat was not active. Rule as the data show it, unless noted: active = activation above about 30%; inactive = the rest.

COc1ccccc1CNc1ncnc2sccc12 was read as D1 potentiator -8, TRHR enhancer 10, USP1 inh -21%, D1 agonist 31*, D1 antagonist -31* and TRHR ag -1.
Screening CCN(CC(=O)Nc1ccccc1C(F)(F)F)C(=O)CCS(=O)(=O)c1ccc(Cl)cc1 returned D1 potentiator -1, TRHR enhancer 9, USP1 inh -2%, D1 agonist 9, D1 antagonist -30* and TRHR ag -1.
Screening COc1cc2c(cc1OC)C(c1ccc(F)cc1)N(c1ccccc1)C(=O)C2 (centres undefined) returned D1 potentiator 0, TRHR enhancer 2, USP1 inh inconclusive, D1 agonist -2, D1 antagonist -1 and TRHR ag -1.
`Cc1ccc(NC(=O)Cn2cc(S(=O)(=O)N3CCCC3)c(S(=O)(=O)N3CCCC3)c2)cc1F` gave D1 potentiator -6, TRHR enhancer 32*, USP1 inh inconclusive, D1 agonist 2, D1 antagonist -18 and TRHR ag 1.
For Cn1c(SCc2ccc(Br)cc2)nnc1-c1cccs1 the results were D1 potentiator -6, TRHR enhancer -6, USP1 inh -4%, D1 agonist 1, D1 antagonist 7 and TRHR ag 0.
`O=S1(=O)N=C(N/N=C/c2cccs2)c2ccccc21` gave D1 potentiator -5, TRHR enhancer 6, USP1 inh -12%, D1 agonist 3, D1 antagonist -31* and TRHR ag 1.
Screening Cc1nnc(SCc2ccccc2Cl)c2cc3occc3n12 returned D1 potentiator 3, TRHR enhancer 2, USP1 inh -16%, D1 agonist 4, D1 antagonist 4 and TRHR ag 0.
CCCCC(CC)CNC(=O)CN(C)S(=O)(=O)c1ccc2c(c1)c(=O)n(C)c(=O)n2C (centres undefined) was read as D1 potentiator 3, TRHR enhancer -7, USP1 inh -19%, D1 agonist 1, D1 antagonist 12 and TRHR ag 0.
`CCOC(=O)/C(=N\Nc1ccc(C(C)=O)cc1)c1csc(Nc2ccccc2)n1` gave D1 potentiator -7, TRHR enhancer -19, USP1 inh inconclusive, D1 agonist 54*, D1 antagonist 2 and TRHR ag 9.
For CO/N=C/CC(=O)Nc1ccc(F)cc1F the results were D1 potentiator 0, TRHR enhancer 2, USP1 inh -4%, D1 agonist 0, D1 antagonist 25 and TRHR ag 0.
`Cc1ccnc(NS(=O)(=O)c2ccc(N3C(=O)C4CCCCC4C3=O)cc2)n1` (centres undefined) gave D1 potentiator -3, TRHR enhancer 37*, USP1 inh -11%, D1 agonist 1, D1 antagonist 3 and TRHR ag -1.
For Cc1c(C(=O)NCc2ccc(Cl)cc2)sc2nc3n(c(=O)c12)CCCCC3 the results were D1 potentiator -2, TRHR enhancer -4, USP1 inh -29%, D1 agonist 2, D1 antagonist -5 and TRHR ag 1.
CC1Cn2c(C(=O)NCc3cccc(Br)c3)cc3cccc(c32)S1 (centres undefined) was read as D1 potentiator 1, TRHR enhancer 9, USP1 inh -5%, D1 agonist 3, D1 antagonist 2 and TRHR ag 1.
For Cc1nc2cc(-c3ccccc3)nn2c(C)c1CCC(=O)NCc1ccco1 the results were TRHR enhancer 1, USP1 inh -26%, D1 agonist 4, D1 antagonist -32* and TRHR ag -1.
For COc1ccc([C@]23Cc4cc(OC)c(OC)cc4C(O2)c2c(cc(C)oc2=O)O3)cc1 the results were D1 potentiator -9, TRHR enhancer -10, D1 agonist 1, D1 antagonist -23 and TRHR ag -1.
For CC1=CC(=O)Nc2ccccc2S1 the results were USP1 inh 22µM*.
COc1cccc(CNc2nc3c(-c4ccccc4)nnn3c3ccccc23)c1 was read as D1 potentiator -5, TRHR enhancer 30, USP1 inh -9%, D1 agonist 1, D1 antagonist -23 and TRHR ag -2.
For COC(=O)c1sccc1NC(=O)Nc1cccc([N+](=O)[O-])c1 the results were D1 potentiator -4, TRHR enhancer 7, USP1 inh -24%, D1 agonist 5, D1 antagonist -38* and TRHR ag 1.
CC(=O)N1CCOc2ccc(S(=O)(=O)Nc3cccc(C)c3)cc21 was read as D1 potentiator -3, TRHR enhancer 4, USP1 inh -20%, D1 agonist 5, D1 antagonist -28 and TRHR ag 0.
`COc1ccccc1CNC(=O)C1CCCN(S(=O)(=O)c2ccc3c(c2)oc(=O)n3C)C1` (centres undefined) gave D1 potentiator -3, TRHR enhancer -2, USP1 inh -21%, D1 agonist 3, D1 antagonist 2 and TRHR ag -1.
`CC(=O)c1c(C(C)=O)c(C)n(NC(=O)c2ccccc2Cl)c1C` gave D1 potentiator -12, TRHR enhancer -10, USP1 inh 3%, D1 agonist 15, D1 antagonist -49* and TRHR ag -1.
For CC(C)Cn1c(Cc2ccccc2)n[nH]c1=S the results were D1 potentiator -2, TRHR enhancer -5, USP1 inh -5%, D1 agonist 33*, D1 antagonist -35* and TRHR ag 0.
`Cn1cc(C2=C(c3ccc(Cl)cc3Cl)C(=O)NC2=O)c2ccccc21` gave D1 potentiator 2, TRHR enhancer 5, USP1 inh -16%, D1 agonist 145*, D1 antagonist 23 and TRHR ag 48*.
Screening Cc1cc(C)c(/C=C/c2onc(C)c2S(=O)(=O)N2CCC(C(=O)NCC(C)c3ccccc3)CC2)c(C)c1 (centres undefined) returned D1 potentiator -2, TRHR enhancer 8, USP1 inh -16%, D1 agonist 9, D1 antagonist -1 and TRHR ag 2.
COc1ccccc1NC(=O)CCn1nc(-c2ccccc2OC)c2c(C)cc(C)nc21 was read as D1 potentiator -1, TRHR enhancer 2, USP1 inh -18%, D1 agonist 5, D1 antagonist -7 and TRHR ag -2.
